# Target: T1, L-selectin (LS-Rg) (Homo sapiens, UniProt P14151 P14151:39-332)
# T1 sequence: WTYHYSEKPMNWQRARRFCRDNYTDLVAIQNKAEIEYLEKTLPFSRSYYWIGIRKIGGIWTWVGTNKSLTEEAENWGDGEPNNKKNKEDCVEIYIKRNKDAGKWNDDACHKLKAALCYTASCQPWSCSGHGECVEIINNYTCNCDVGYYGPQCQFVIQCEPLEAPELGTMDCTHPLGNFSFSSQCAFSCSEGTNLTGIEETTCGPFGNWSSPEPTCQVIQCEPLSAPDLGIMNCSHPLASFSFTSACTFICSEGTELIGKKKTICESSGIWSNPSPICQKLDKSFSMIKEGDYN
# Test: filter; 26-nt hairpin truncate
# Conditions: tags: human IgG2 Fc fusion, chain copies: dimer, label: 32P; ssDNA
row,Sequence,binding signal
1,CCAGTACAAGGTGCTAAACGTAATGG,20 fold weaker than LD201
2,GCGTTACAAGGTGCTAAACGTAACGT,100 fold weaker than LD227

# — patent US20030059769, “High affinity nucleic acid ligands to lectins” (published 2003)
